From the supplement of paper PMC10121225
Where a name gives a salt, the structure may show the parent alone.

System: hN + hpA co-culture (H1 iNGN2 human neurons + human primary astrocytes)
Assay: presynaptic density (SYNAPSIN1 puncta per MAP2 neurite area), Z-score vs DMSO controls; higher = more presynaptic puncta (synapse-promoting)
Conditions: 3 µM; 72 h
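Note: immunostained co-cultures imaged by high-content microscopy, Z-score per plate against mean and SD of 0.1% DMSO wells, compounds added on differentiation day 18, analysed day 21.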

| SMILES | presynaptic density (Z-score) |
| --- | --- |
| O=C(Nc1ccccc1Br)N[C@@H]1CCN(c2ccc(C(F)(F)F)cn2)C1 | -1.47 |
| CCC(CC)CC1(C(=O)Nc2ccccc2SC(=O)C(C)C)CCCCC1 [Dalcetrapib (JTT-705] | -0.463 |
| CC(NC(=O)C(O)c1cc(F)cc(F)c1)C(=O)NC1C(=O)N(C)c2ccccc2-c2ccccc21 (stereo not drawn) | 0.0312 |
| CCCN[C@H]1CCc2nc(N)sc2C1 [Pramipexole] | 0.794 |
| O=C(Nc1ccccc1)N1CCN(c2nc(-c3ccccc3)ns2)CC1 | -0.242 |
| CC(C)(C)c1nc(-c2cccc(NS(=O)(=O)c3c(F)cccc3F)c2F)c(-c2ccnc(N)n2)s1 | 0.941 |
| C[C@@H]1C(=O)O[C@H]2C[C@@]34[C@H]5C[C@@H](C(C)(C)C)[C@]36[C@@H](OC(=O)[C@@H]6O)O[C@@]4(C(=O)O5)[C@]21O | -0.498 |
| CC(C)NCCCn1c(Sc2cc3c(cc2I)OCO3)nc2c(N)ncnc21 | -0.039 |
| Cc1cc(-c2ccc(CC(=O)Nc3ccc(-c4cccnc4)cc3)cc2)ccn1 | 0.0884 |
| OC[C@H]1O[C@@H](c2ccc(Cl)c(Cc3ccc(O[C@H]4CCOC4)cc3)c2)[C@H](O)[C@@H](O)[C@@H]1O | -0.331 |
| COc1ccc(COc2ccc(Cc3cnc(N)nc3N)cc2OC)cc1 | -0.788 |
| CNCc1ccc(-c2cc(-c3nc(-c4ccc(S(=O)(=O)C(C)C)cc4)cnc3N)on2)cc1 | -1.03 |
| CCCC(C)NC(=O)c1ccc(Cl)c(Cl)c1 (stereo not drawn) | -0.211 |
| CC(C)OC(=O)OCOP(=O)(CO[C@H](C)Cn1cnc2c(N)ncnc21)OCOC(=O)OC(C)C [Tenofovir Disoproxil Fumarate] | 0.611 |
| O=c1cc(-c2ccc(O)cc2)oc2cc(O)cc(O)c12 [Apigenin] | 0.0449 |
| Nc1ccc(C(=O)O)c(O)c1 [Sodium 4-Aminosalicylate] | 0.294 |
| N#C[C@@H]1CCCN1C(=O)CNC12CC3CC(CC(O)(C3)C1)C2 [Vildagliptin (LAF-237)] | 0.854 |
| COc1cc2c(cc1OC)[C@@H]1Cc3ccc(OC)c(OC)c3CN1CC2 [Rotundine] | -0.985 |
| C=C1C(=O)O[C@H]2[C@H]1CC/C(C)=C/CC[C@@]1(C)O[C@@H]21 [(-)-Parthenolide] | -0.888 |

| SMILES | presynaptic density (Z-score) |
| --- | --- |
| CN1CCC(CNc2ccc3ncc(-c4cccc(OC(F)(F)F)c4)n3n2)CC1 | -2.44 |
| COc1cc2c(cc1OC)CN(CCc1ccc(NC(=O)c3cc(OC)c(OC)cc3NC(=O)c3cnc4ccccc4c3)cc1)CC2 [Tariquidar] | -0.47 |
| C=C[C@@]1(C)CC(=O)[C@]2(O)[C@@]3(C)[C@@H](O)CCC(C)(C)[C@@H]3[C@H](O)[C@H](OC(C)=O)[C@@]2(C)O1 [Forskolin] | 0.455 |
| CNC(=O)c1cc(Oc2ccc(NC(=O)Nc3cc(C(C)(C)C)nn3-c3ccc4ncccc4c3)c(F)c2)ccn1 [DCC-2036 (Rebastinib)] | 0.594 |
| Cc1ccc([C@@H]2O[C@H](CO)[C@@H](O)[C@H](O)[C@H]2O)cc1Cc1ccc(-c2ccc(F)cc2)s1 [Canagliflozin] | -0.473 |
| Cc1ccc(C(=O)N(CCCN)[C@@H](c2oc3cc(Cl)ccc3c(=O)c2Cc2ccccc2)C(C)C)cc1 | -3.49 |
| O=C(O)CCc1ccc(NCc2cccc(Oc3ccccc3)c2)cc1 [4-[[(3-Phenoxyphenyl)methyl]amino]benzenepropanoic acid] | -0.812 |
| O=C(CCCCCCC(=O)Nc1ccc([C@H]2O[C@@H](CSc3nc(-c4ccccc4)c(-c4ccccc4)o3)C[C@@H](c3ccc(CO)cc3)O2)cc1)NO [Tubacin] | 0.79 |
| C#CCC(Cc1cnc2nc(N)nc(N)c2n1)c1ccc(C(=O)N[C@@H](CCC(=O)O)C(=O)O)cc1 (stereo partly drawn) [Pralatrexate] | 0.0678 |
| Cc1c(C(=O)NN2CCCCC2)nn(-c2ccc(Cl)cc2Cl)c1-c1ccc(Cl)cc1 [Rimonabant] | -0.594 |
| O=C(NOC[C@H](O)CO)c1ccc(F)c(F)c1Nc1ccc(I)cc1F | -0.369 |
| O=C1[C@H](Cc2ccc(O)cc2)N2C(=O)CCN(C(=O)NCc3ccccc3)[C@H]2CN1Cc1cccc2ccccc12 | -0.969 |
| N#CC1(c2ccc(NC(=O)c3cccnc3NCc3ccncc3)cc2)CCCC1 [Apatinib] | -1.31 |
| COc1c(O)cc2c(c1O)[C@@H]1O[C@H](CO)[C@@H](O)[C@H](O)[C@H]1OC2=O | 0.361 |
| CCOc1nc2cccc(C(=O)O)c2n1Cc1ccc(-c2ccccc2-c2nnn[nH]2)cc1 [Candesartan] | 0.323 |
| COc1cc(OC)c(/C=C/S(=O)(=O)Cc2ccc(OC)c(NCC(=O)O)c2)c(OC)c1 | -3.31 |
| COc1cc(Nc2ncc(F)c(Nc3ccc4c(n3)N(COP(=O)(O)O)C(=O)C(C)(C)O4)n2)cc(OC)c1OC [Fostamatinib (R788)] | 0.149 |
| C[C@@H]1CN(CC(=O)Nc2ccc3c(c2)Cc2cccc(-c4cc(=O)cc(N5CCOCC5)o4)c2S3)C[C@H](C)O1 | -1.12 |
| CC(=O)OCC(=O)NCCCOc1cccc(CN2CCCCC2)c1 | -0.62 |
